Molecules are shown by their SMILES. This is part of a sample that, as a whole, favours compounds with a hit. Of some 83,000 tested, about 20% had one in any assay.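 Percent growth is the endpoint: 0 to 100 indicates growth inhibition (40 means 60% inhibition), 0 means no net growth, and negative values indicate cell death.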 Calls of active or inactive are those of the source. Rule for the calls: active = growth percent below 10; inactive = the rest.

In the experiment the test system is SF-539 CNS. Description: NCI-60 one-dose screen, 48 h (100 = growth as untreated, 0 = no growth, -100 = all killed). As to conditions: 10 µM unless noted.
As for `CCCSC1=NC2C(N(CC)C(=O)N2CC)N1/N=C/C=C/c1ccccc1[N+](=O)[O-]` (centres undefined), the growth is -11.9% (active).

As to `COC(=O)C1=Nc2ccc(F)cc2/C1=C/c1sc(=S)[nH]c1O`, the growth is -26.6% (active).

With `O=C1c2cc(Br)ccc2Oc2cc([N+](=O)[O-])ccc2N1c1ccc(I)cc1F`, the growth was 101% (inactive).

With `COc1cccc(-c2nn(C)c3sc(C(=O)NCCN4CCN(c5ccccc5F)CC4)cc23)c1`, the growth was 56.4% (inactive).

Consider `O=S(=O)(c1ccccc1)n1cc2c(c1-c1ccccc1)CCc1sc(Nc3ccccc3)nc1-2`, for which the growth was 106% (inactive).

`CN1CCN(Cc2ccc(NC(=O)c3cncc(C#Cc4nc(N)nc5[nH]ncc45)c3)cc2C(F)(F)F)CC1`: the growth was 104% (inactive).

In the case of `Clc1ccc(-c2nnc(COc3ccc(C4=NNC(c5ccco5)C4)cc3)o2)cc1` (centres undefined), the growth was 95.6% (inactive).

Take `CC(=O)c1ccc(Cc2ccc(C(C)=O)s2)s1`: the growth is 94.1% (inactive).

For the molecule `CCOC(=O)c1cnc2ccc(Cl)cc2c1NCCCN(C)C`, the growth is -12.7% (active).

As to `CCN1C(=O)N(CC)C2C1NN=c1s/c(=C3\C(=O)N(CC(C)(C)C)c4ccccc43)c(=O)n12` (centres undefined), the growth was -17.9% (active).

For `CC(=O)c1ccc2oc(=O)n(Cc3ccc(C#N)cc3)c(=O)c2c1`, the growth was 96.8% (inactive).

Regarding `O=C1/C(=C/c2cccc(O)c2)COc2ccc(O)cc21`, the growth is 92.3% (inactive).

On to `O=C(Nc1nc2c(s1)CCc1c-2c(Br)n(Cc2ccccc2)c1Br)c1ccccc1`, for which the growth is 18.1% (inactive).

As to `Nc1n[nH]c2ccc([C@@H]3Nc4ccc5[nH]ncc5c4[C@H]4[C@H]5CCC(C5)[C@H]43)cc12`, the growth is -15.8% (active).

For the molecule `CN(C)c1ccc(/C=C/c2ccnc3c(O)cccc23)cc1`, the growth was 2.91% (active).

Consider `CCOC(=O)c1cc2c(n1Cc1cccc(OC)c1)-c1oncc1CCC2`, for which the growth is 2.09% (active).

With `Cn1nc(C(C)(C)C)cc1NC(=O)Cc1ccc(/C=C2\C(=O)Nc3ccccc32)cc1`, the growth was 54.9% (inactive).

For the molecule `Cc1c(C(=O)OCCO)cc(-c2ccc(Cl)cc2)n1-c1ccc(Cl)cc1Cl`, the growth was 77.5% (inactive).

`CCC1=C[C@]2(C3CC(=O)N(c4ccccc4)C3=O)CC(C(C)(C)C)C[C@@H]2[C@@H]2C(=O)N(c3ccccc3)C(=O)[C@H]12` (some centres undefined): the growth was 95.3% (inactive).

On to `Nc1ccc(-c2nn3c(CCC(=O)c4nc5ncccc5[nH]4)nnc3s2)c(O)c1`, for which the growth is 89.1% (inactive).

In the case of `CCCCCCc1cc2cc(-c3nc4ccccc4[nH]3)c(=Nc3ccccc3C)oc2cc1O`, the growth is 75.3% (inactive).

As to `COc1ccc(OC)c(N(CCN2C(=O)c3ccccc3C2=O)C(=O)CCl)c1`, the growth is 23.1% (inactive).

As to `COc1ccc(C)c2sc(N(Cc3cccnc3)C(=O)c3ccc(C#N)cc3)nc12`, the growth is -26% (active).

For the molecule `O=C(/C=C/c1ccccn1)c1ccc(OCc2nnc(-c3ccc(Cl)cc3)o2)cc1`, the growth was -4.02% (active).

As for `COc1ccc(C2C3=C(COC3=O)N(CCO)c3cc4c(cc32)CCC4)cc1` (centres undefined), the growth is 57.2% (inactive).

Regarding `CN(C)/C=C1\SC(=Nc2ccc(Cl)cc2)NC1=O`, the growth was 96% (inactive).

In the case of `c1ccc(CNc2nc(Nc3ccccc3)nc3ccccc23)cc1`, the growth is 40.2% (inactive).

As for `COc1ccc2c(c1)C=C1CSCC3=Cc4cc(OC)ccc4OC13O2`, the growth was -25.4% (active).

Consider `COc1ccc(C(O)(CCC(C)C)C(CN2CCOCC2)c2ccc(Cl)cc2)cc1` (centres undefined), for which the growth is 64.7% (inactive).

Take `COC(=O)[C@H]1CCCN1C(=O)[C@H]1CCCN1C(=O)[C@H](Cc1c[nH]c2ccccc12)NC(=S)Nc1cc(C(F)(F)F)cc(C(F)(F)F)c1`: the growth was 74.3% (inactive).

For `CCn1c(Cc2ccccc2Nc2c(Cl)cccc2Cl)nnc1SCC(=O)NN1C(=O)/C(=C/c2cccc(OC)c2OC)SC1=S`, the growth is 101% (inactive).

Regarding `CCCC(c1nnnn1C1CCCCC1)N1CCN(C(=O)c2ccco2)CC1` (centres undefined), the growth was 65.7% (inactive).

Take `C1=CC2(C=C1)OC21CCC2(C=CC3(C2)OC3C2CCCCC2)CC1` (centres undefined): the growth is 101% (inactive).

As for `O=C(NC1CCN(Cc2ccccc2)CC1)c1cc(C(=O)NC2CCN(Cc3ccccc3)CC2)cc(C(=O)NC2CCN(Cc3ccccc3)CC2)c1`, the growth is 90.5% (inactive).

As for `COc1cc(-c2c3c(c(Br)n2Cc2ccccc2)-c2nc(N)sc2CC3)cc(OC)c1OC`, the growth is 98.1% (inactive).

Turning to `NC(CCc1nc2ccccc2c(=O)[nH]1)C(=O)O` (centres undefined), the growth was 105% (inactive).

With `Nc1no[n+]([O-])c1-c1nnc2c(n1)-c1ccccc1C2=O`, the growth is 81.8% (inactive).

With `CCOc1ccc(-c2nonc2NC(=O)c2cccc(C)c2)cc1OCC`, the growth was 80.8% (inactive).

As to `Cc1ccc(OCCCCCCNCCO)c(C)c1`, the growth is -14.7% (active).

Values taken from PubChem BioAssay (NCI).
